Measurements: article PMC4552634, “A New Set of Chemical Starting Points with Plasmodium falciparum Transmission-Blocking Potential for Antimalarial Drug Discovery” (PLoS ONE, 2015)
Among all 13,000 compounds or so, about 3,200 (25%) showed an effect of 50% or more. This is one part of the list.

These compounds were tested on P. falciparum stage V gametocytes. Details: 48 h, 5 µM; inhibitor.
Set-up: BacTiter-Glo ATP luminescence viability of purified stage V gametocytes in 384-well plates, per cent inhibition versus DMSO

SMILES | % Inhibition [%]
COc1ccccc1CNc1ncc(-c2ccsc2)c(-c2nccs2)n1 [TCMDC-125376] | 13.46
Oc1cccc(Nc2nc(NCc3ccco3)c3ccccc3n2)c1 [TCMDC-124014] | 8.731
CC1CN(c2ccc(NC(=O)c3ccc(F)cc3)cc2)CCN1Cc1cccc(F)c1 (stereo not drawn) [TCMDC-135016] | 10.14
O=C(CC(=O)Nc1cc(Cl)cc(Cl)c1)Nc1cc(Cl)cc(Cl)c1 [TCMDC-124303] | 1.845
O=C1OC2(CN1CC1CCN(Cc3ccc(O)cc3Cl)C1)c1ccccc1-c1ccccc12 (centres unmarked) [TCMDC-136313] | 14.23
Nc1nc(N)c2c(Oc3cccc4ccccc34)cccc2n1 [TCMDC-137739] | -7.537
COc1cc2c(cc1OCCN1CCC(N)CC1)N(C(=O)/C=C/c1ccccc1Cl)CC2 [TCMDC-140969] | 75.81
CNCCNCc1ccc(-c2ccc(-c3nc4ccc(F)cc4[nH]3)s2)cc1 [TCMDC-132829] | 87.07
COc1ccc(CNCc2ccccc2)cc1-c1ccc(S(=O)(=O)NCCN2CCCC2)c(C)c1 [TCMDC-132272] | 107.1
CN1CCC(NCc2ccc(S(=O)(=O)Nc3ccc(Oc4cccc(Cl)c4)cc3)cc2)CC1 [TCMDC-136201] | 14.91
O=C(Cc1ccc[n+]([O-])c1)Nc1cccc(-c2cccc(-c3nc4cc(F)ccc4[nH]3)c2)c1 [TCMDC-136989] | -50
CCC(ON1C(N)=NC(N)=NC1(C)C)c1ccc(Cl)cc1 (centres unmarked) [TCMDC-131709] | 18.34
Cc1ccc(C2(CN3CCC(NC(=O)c4ccn[nH]4)CC3)CCCCC2)cc1 [TCMDC-124839] | 64.93
COc1cccc(OC)c1CN1CCC(N(C)CCCCCCCCN2CCC(OC(=O)Nc3ccccc3-c3ccccc3)CC2)CC1 [TCMDC-134684] | 106.8
CCN(CC)CCN1C(=O)c2oc3ccc(F)cc3c(=O)c2C1c1cccc(Cl)c1 (centres unmarked) [TCMDC-124911] | 13.72
C=Cc1sc(CNCCCNc2cc(=O)c3ccccc3[nH]2)c(C)c1Br [TCMDC-141064] | -9.308
CCC1CCCCN1S(=O)(=O)c1ccc(NC(=O)c2cc(C)on2)cc1 (stereo not drawn) [TCMDC-124618] | -16.01
Cc1c(Cn2nc(Cl)c(N3CCNCC3)cc2=O)cccc1NC(=O)Nc1ccc(-c2ccccc2)cc1 [TCMDC-141699] | 65.88
O=C(CNc1ccncc1)c1c[nH]c2ccccc12 [TCMDC-124024] | 4.031
CC[C@H](C)CNC(=O)c1cncc(-c2ccc(CN3CCC(N4CCCC4)CC3)cc2)c1 [TCMDC-134234] | 36.3
Cc1ccc2nc3ccccc3c(NCCN3CCN(C)CC3)c2c1 [TCMDC-138018] | 95.43
O=C(O)C1CC(=O)N(c2ccc(Cl)cc2)C1 (stereo not drawn) [TCMDC-125862] | 2.166

SMILES | % Inhibition [%]
CCCCCCCNCCNc1cc(C)nc2ccccc12 [TCMDC-137556] | 91.75
Cc1cc(OCC2CCN(c3ncc(C(=O)Nc4ccccc4)cc3Cl)CC2)ccc1F [TCMDC-134033] | -3.032
CC[C@H]1CN2CC[C@@H]1C[C@H]2[C@H](O)c1cc(-c2cccnc2)nc2ccc(OC)cc12 [TCMDC-141335] | -21.27
O=C(NC1CCN(Cc2ccc3c(c2)OCCO3)CC1)c1ccc(-c2cccc(C(F)(F)F)c2)s1 [TCMDC-134337] | 32.78
Cc1ccc2c(C3=CCN(CCCCC4(C)C(=O)Nc5c(F)cccc54)CC3)c(C)[nH]c2c1 (centres unmarked) [TCMDC-141005] | 12.05
Cc1cc(N[C@@H](Cc2ccccc2)C(=O)NC2CCCC2)nc(NCCc2cccs2)n1 [TCMDC-134811] | 53.29
CC[C@H](NC(=O)c1c(CN2CCC(N3CCCCC3)CC2)c(-c2ccccc2)nc2c(Cl)c(O)ccc12)c1ccccc1 [TCMDC-140367] | 17.06
COc1ccc(-c2ccc(NC(=O)c3cccc(C#N)c3)cc2)cc1CN1CCNCC1 [TCMDC-132530] | -2.653
CCc1cc(N2CCN(c3ccccc3F)CC2)nc(SCc2ccc(C(=O)NC3CC3)o2)n1 [TCMDC-124808] | 29.7
Cc1nc2ccc(Nc3nccc(-c4c(-c5cccc(NC(=O)c6c(F)cccc6F)c5)nn5ccccc45)n3)cc2nc1C [TCMDC-135906] | -53.2
FC(F)(F)c1ccc2nc(-c3ccc(-c4ccc(CN5CCN(c6ccncc6)CC5)cc4)cc3)[nH]c2c1 [TCMDC-132915] | -1.262
COc1ccccc1/C=C/C(=O)NC1CCC(CCN2CCc3ccc(-c4cc(C)no4)cc3CC2)CC1 (centres unmarked) [TCMDC-139975] | 80.37
Cc1nc(-c2cccc(Nc3nccc(NCC(O)c4cccc(F)c4)n3)c2)cs1 (stereo not drawn) [TCMDC-136571] | -23.01
CCc1nn2c(Nc3ccncc3)cc(C)nc2c1-c1ccccc1 [TCMDC-124917] | 106.8
CCCCNC(=O)C1CCCN(C(=O)c2ccc(O)c(-c3ccc(Cl)c(Cl)c3)c2)C1 (stereo not drawn) [TCMDC-140887] | -1.062
CNCCNc1nccc(N2CCc3ncnc(Nc4ccc(OCc5cccc(F)c5)c(Cl)c4)c3C2)n1 [TCMDC-135478] | 99.42
Nc1cccc(CNCc2ccc(-c3cccc(-c4nc5ccc(C(F)(F)F)cc5[nH]4)c3)cc2)c1 [TCMDC-132929] | -69.76
COc1ccc(NC(=O)[C@H](Cc2ccccc2)Nc2cc(C)nc(NCCOc3ccccc3)n2)cc1 [TCMDC-134757] | 13.17
COc1ccc(NS(=O)(=O)c2cc(NC(=O)Cn3ccccc3=O)ccc2N2CCCCC2)cc1 [TCMDC-124874] | 16.03
Cl.Oc1ccc(C2CNCCc3c2cc(O)c(OCc2ccccc2)c3Cl)cc1 (stereo not drawn) [TCMDC-141979] | 17.32
Cc1ccc(C(=O)N2CCN(Cc3nccs3)CC2)cc1 [TCMDC-140738] | 3.888
COc1cc(-c2nc3ccc(N4CCN(C)CC4)cc3[nH]2)cc(OC)c1OC [TCMDC-124585] | -16.2

SMILES | % Inhibition [%]
Cc1ccccc1C1CCN(C2CCC(NC(=O)/C=C/c3ccc4c(c3)OC(F)(F)O4)CC2)CC1 (centres unmarked) [TCMDC-133520] | -82.53
CCN(CC)CCNC(=O)c1ccc(Nc2ncc([N+](=O)[O-])c(Nc3ccccc3OC)n2)cc1 [TCMDC-138727] | 73.19
CCCCCc1ccc(N2C(N)=NC(N)=NC2(C)C)cc1 [TCMDC-137709] | 8.731
CCOc1ccc(OCC)c(N2CCN(CCCCNC(=O)c3ccc(NC(=O)c4ccc(Cl)cc4)cc3)CC2)c1 [TCMDC-138224] | -9.659
COCCNC(=O)C1CCN(C(c2ccc(Cl)cc2)c2ccc(Cl)cc2)CC1 [TCMDC-135519] | -9.136
CC(C)COc1cc(C(=O)Nc2cnc3ccccc3c2)ccc1[N+](=O)[O-] [TCMDC-139142] | 13.84
CC(C)Oc1ccc2ccccc2c1CNCCCCCCNCc1c(OC(C)C)ccc2ccccc12 [TCMDC-137965] | 107.1
CC1CCCCN1CCCNc1ncc2c(-c3ccc(NC(=O)Nc4cc(C(F)(F)F)ccc4F)c(F)c3)nn(C)c2n1 (centres unmarked) [TCMDC-141608] | 97.41
Cc1ccc(CCOCCCCCNCC(O)c2cc(Cl)c(N)c(Cl)c2)cc1 (centres unmarked) [TCMDC-132077] | 0.6115
O=C(NC(Cc1ccccc1)C(=O)O)c1cc(=O)c2ccccc2o1 (centres unmarked) [TCMDC-131318] | 3.006
O=C(Nc1ccncc1)c1cc(C(=O)Nc2ccncc2)cc([N+](=O)[O-])c1 [TCMDC-125671] | 89.24
CC1(C)N=C(N)N=C(N)N1c1cc(Cl)c(Cl)cc1Cl [TCMDC-124503] | -35.38
O=C(NCC1CCN(Cc2cccc(C(F)(F)F)c2)C1)c1cc(-c2cccc(C(F)(F)F)c2)cs1 (stereo not drawn) [TCMDC-134483] | 53.9
CN(C)CCOc1cc(NC(=O)Nc2cccc3c(-c4ccncc4)cccc23)ccc1I [TCMDC-139143] | 27.84
FC(F)(F)c1ccc2nc(-c3ccc(-c4cccc(CN5CCCCC5)c4)cc3)[nH]c2c1 [TCMDC-133886] | -44.09
COc1ccc(C(F)(F)F)cc1N1CCN(CCCCNC(=O)c2ccc(NC(=O)c3ccc(Cl)cc3)cc2)CC1 [TCMDC-138258] | -21.85
CC(=O)Nc1ccc(CCNC(C)Cc2ccc(C(=O)Nc3ccc(CC(C)NCCc4cccc(Cl)c4)cc3)cc2)cc1 (centres unmarked) [TCMDC-139828] | 108.3
N#Cc1ccc(N(CC(=O)NCCc2ccc(F)cc2)CC2CC2)c2ccccc12 [TCMDC-135573] | -38.52
Cc1sc(CNCCCNc2cc(=O)c3ccccc3[nH]2)c(C(F)(F)F)c1C [TCMDC-140906] | 5.874
Cc1cccc2[nH]c(-c3cccc(-c4cccc(NC(=O)CC5NC(=O)c6ccccc65)c4)c3)nc12 (stereo not drawn) [TCMDC-137093] | 12.03
COc1ccc(-c2csc(NC(=O)CCC(=O)O)n2)cc1OC [TCMDC-124274] | -7.165
